Some structures have more than one record in an assay (separate samples or runs), and their calls can disagree. The source made the active and inactive calls. Rule for the calls: active = hit-call score of the fitted dose curve at least 0.9, where 1 is the maximum; inactive = score below 0.9.

This assay in a line: CCTE_Shafer_MEA_acute_per_network_burst_spike_number_std: CCTE's Neural Acute Assay for Standard Deviation of Number of Spikes in a Network Burst, Shafer Lab (AID 2284020).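 Note: fitted for decrease in spike-number SD versus DMSO so actives lower it.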 Here is the method:
CCTE_Shafer_MEA_acute assay is conducted using Axion Biosystems 48 well microelectrode array (MEA) plates and Maestro recording system. Each well of the MEA plate contains a grid of 16 microelectrodes embedded in the culture surface. Electrically active cells, such as neurons, can be cultured over the electrodes, and electrical activity in these cells can be recorded extracellularly. The spontaneous firing of neurons is captured from each electrode on a microsecond timescale providing both temporally and spatially precise data. […] The CCTE_Shafer_MEA_acute assay uses primary cultures of rat cortical neurons. As these cultures mature over time, neural networks develop functional activity and form cohesive networks in which electrical activity can be highly coordinated. Baseline 40-minute recordings are made on days post-plating 13 or 15, followed by a secondary 40-minute recording after chemical exposure.CCTE_Shafer_MEA_acute_per_network_burst_spike_number_std is a component of the CCTE_Shafer_MEA_acute assay. It measures the standard deviation of the number of spikes (action potential firings) in a network burst (temporally-clustered group of spikes across multiple electrodes) during a recording in a microelectrode array (MEA) using Axion Biosystems Maestro 768 channel amplifier with the AxIS adaptive spike detector. The recordings before and after chemical treatment are used to calculate a percent change in the standard deviation of the number of spikes in network bursts in each well.Data from the assay component CCTE_Shafer_MEA_acute_burst_spike_number_std was analyzed into 1 assay endpoint. This assay endpoint, CCTE_Shafer_MEA_acute_burst_spike_number_std, was analyzed in the negative analysis fitting direction relative to DMSO as the negative control and baseline of activity. Using a type of functional reporter, gain or loss-of-signal activity can be used to understand electrical activity.
Spontaneous activity in the cortical cultures was recorded using an Axion Biosystems Maestro 768 channel amplifier and Axion Integrated Studios (AxIS) v1.8 (or later) software. The amplifier recorded from all channels simultaneously (gain = 1200 x; sampling rate = 12.5 kHz/channel): raw signals were filtered with a Butterworth band-pass filter (300-5000 Hz), which filters out slower local field potentials leaving only fast potentials, i.e., "spikes", arising from extracellular currents associated with action potentials (Pine 2006; Wheeler and Nam 2011). On-line spike detection of filtered signals was conducted with the AxIS adaptive spike detector, using a threshold of 8x the root mean squared (rms) noise on each channel. Any electrodes with rms noise levels greater than 5 uV were grounded (e.g., no data were recorded). Once grounded, an electrode was grounded for the duration of the experiment. All recordings were conducted at 37 C. Wells were deemed usable if on the day of the exposure >/= 10 electrodes were active (defined as >/= 5 spikes/min). On DIV 13 or 15, a minimum of three wells from one cortical culture preparation were treated with each compound (0.03-40 uM). Prior to recording baseline activity, each mwMEA plate was placed in the Maestro at 37 C and allowed to sit for 20 min while firing rates stabilized. Baseline activity (40 min) was recorded before the addition of each compound. An additional 40 min of spontaneous activity was recorded in the presence of each compound. Changes in network parameters relative to baseline were assessed following compound treatment.
For the compound `[Cd+2].[Cl-].[Cl-]`, the compound was called inactive. As a reminder, the AC50 is the concentration giving half of the maximal activity seen. In the case of `O=[N+]([O-])O`, the compound was called inactive and the AC50 was 3 nM (active).

`O=C(O)CNCP(=O)(O)O`: the call was inactive. As for `CP(=O)(O)CC[C@H](N)C(=O)O`, the compound was called inactive. As to `Cc1ccc(OP(=O)(Oc2ccc(C)cc2)Oc2ccc(C)cc2)cc1` (tested in a mixture with another compound), the AC50 was 3320 nM (active). The same measure, in the same setting: the value for `CCCC[N+](CCCC)(CCCC)CCCC` was 5600 nM (active); that for `CC1(C)[C@H](C(=O)O[C@H](C#N)c2cccc(Oc3ccccc3)c2)[C@@H]1C=C(Br)Br` was 642 nM (active). As for `O=c1c2ccccc2c(=O)c2c1cc(Cl)c1[nH]c3c([nH]c12)c(Cl)cc1c(=O)c2ccccc2c(=O)c13`, the outcome was inactive. The same measure, in the same setting: to `c1cc[n+]2c(c1)-c1cccc[n+]1CC2` belongs “inactive”.

Regarding `CP(=O)(O)CCC(N)C(=O)O` (stereo unspecified), the outcome was inactive. Same read-out and setting: the value for `C#CCN(C)[C@H](C)Cc1ccccc1` was “inactive”; that for `COc1ccc(CO)cc1` was “inactive”.

Regarding `CC1(C)[C@H](C=C(Cl)Cl)[C@@H]1C(=O)O[C@@H](C#N)c1cccc(Oc2ccccc2)c1`, the half-maximal activity concentration (AC50) was 682 nM (active). On the same count and under the same terms, the value for `Oc1ccc(C2(c3ccc(O)cc3)c3ccccc3-c3ccccc32)cc1` was 23100 nM (active); that for `CC1(C)[C@@H](C=C(Cl)Cl)[C@@H]1C(=O)O[C@@H](C#N)c1ccc(F)c(Oc2ccccc2)c1` was 534 nM (active).

For the origin of these results see PubChem BioAssay (EPA / NIEHS).
